As usually defined, the AC50 is the concentration giving half of the maximal activity seen.

Calls of active or inactive are those of the source. How the source made its calls: active means hit-call score of the fitted dose curve at least 0.9, where 1 is the maximum; inactive means score below 0.9.

Read-out in this assay: Protein phosphatase 2A (PPP2R4), PTPA (gene 5524)
In words: LTEA_HepaRG_PPP2R4: Life Technologies and Expression Analysis (LTEA) Assay for Protein phosphatase 2A (PPP2R4) using HepaRG (AID 2283522). As to conditions: mRNA level, 48 h; actives raise or lower the signal. How it is done: LTEA_HepaRG is a cell based, multiplexed-readout assay that uses HepaRG, a human liver cell line, with measurements taken at 48 hours after chemical dosing on a 96-well plate.LTEA_HepaRG_PPP2R4 is one of 102 assay component(s) measured in the LTEA HepaRG cell culture assay. It is a marker of Cell proliferation, survival, death.Data from the assay component LTEA_HepaRG_PPP2R4 was analyzed into 1 endpoint. This assay endpoint, LTEA_HepaRG_PPP2R4, was analyzed with bidirectional fitting relative to DMSO as the negative control and baseline of activity. Using a type of inducible reporter, measures of mRNA induction for gain or loss-of-signal activity can be used to understand regulation of transcription factor activity. To generalize the intended target to other relatable targets, this assay endpoint is annotated to the phosphatase intended target family, where the subfamily is serine/threonine phosphatase.
A total of 1060 chemcials from the ToxCast library were tested in eight-point concentration-response experiments. Cell culture and cytotoxicity assays were conducted at Thermo Fisher Scientific's Custom Services facility (Madison, WI). A single lot of human HepaRG cells (Thermo Fisher Scientific, Frederick, MD) was used for the cell culture experiments. 96-well format collagen type I coated plates of human HepaRG cells were prepared using established methods. Briefly, cryopreserved HepaRG cells were thawed, plated at a density of approximately 100,000 cells/well in HepaRG Thaw, Plate, and General Purpose media (HPRG770, Thermo Fisher Scientific), and incubated for 48 hours. 0.5% DMSO was selected as vehicle control to balance the requisite need of DMSO in HepaRG cultures to maintain differentiation (for example, baseline metabolism, proportions of hepatocytes vs. cholangiocytes), while enabling further hepatic receptor pathway activation (for example, PXR and CAR) in response to chemical exposure. 48 hours after plating, the culture medium was replaced with HepaRG Serum-Free Incudtion Media. Cells were exposed to each test chemical in duplicate and maintained in CO2 incubators for another 48 hours. Chemical plates were thawed to room temperature and 200x concentrations of treatment groups were prepared. 8-point conentration-reponse curves were made with the highest exposure at 100 uM, followed by half-log dilutions, all in 0.5% DMSO. Each test plate contained variouse controls, induction positive controls (1mM phenobarbital), cytotoxicity positive controls ([…] aflatoxin B1), vehicle controls (0.5% DMSO), and total lysis controls (0.5% DMSO). Cell morphology images were taken using an Essen IncuCyte FLR automated microscope, with six 96-well plates imaged in about 24 minutes. Images were captured and exported and JPEG files. Spent culture media was transfered to black-well plates for the LDH assay, and remaining media was sorted at -80 C for later use. Cells were treated with RLT buffer and frozen until shipped for gene expression analysis. Total RNA was isolated from the cell suspension in 75 uL of Buffer RLT (Qiagen, Germantown, MD 20874) by Quintiles/Expression Analysis (Durham, NC) using a custom isolation procedure. Total RNA from each plate well was transferred to a preamplification plate. Fluidigm's 96.96 Dynamic ArrayTM (Fluidigm, Amsterdam, the Netherlands) technology was used for gene expression analyses by quantitative reverse transcription polymerase chain reaction (qRT-PCR, performed by Quintiles/Expression Analysis, Durham, NC)89. Standard TaqManTM Assays (Applied Biosystems/ThermoFisher Scientific, Foster City, CA) were used to assess the expression of 93 genes selected based on their selectivity and sensitivity to important hepatic receptors known to be modulated by environmental chemicals; importance in human hepatocyte functionality; and hepatotoxicity. […]
Regarding `OC(CCl)CCl`, the result was inactive.
The same measure, in the same setting: to `O=C(O)[C@H](O)[C@@H](O)C(=O)O` belongs “inactive”.
With `COCc1nnc(-c2ccc[n+]([O-])c2)n1-c1c(Cl)c(Cl)cc2[nH]c(=O)c(=O)[nH]c12`, the call was inactive.
Consider `O=c1[nH]cnc2c1ncn2[C@H]1CC[C@@H](CO)O1`, for which the call was inactive.
Still for that read-out and setting: to `Cn1c(=O)c2[nH]cnc2n(C)c1=O` belongs “inactive”; to `CCN(CC)C(=S)SSC(=S)N(CC)CC`, “inactive”.
For `Cc1nccn1-c1ccc(Sc2cccc(C3(C(N)=O)CCOCC3)c2)cc1`, the AC50 is 27.7 µM (active).
As for `c1ccc2ncccc2c1`, the call was inactive.
Same read-out and setting: as for `Cc1ncc([C@@H](CCCCCCc2ccc3c(n2)NCCC3)CC(=O)O)cn1`, the entry is “inactive”; as for `COS(C)(=O)=O`, “inactive”.
As to `OC(Cn1cncn1)(Cn1cncn1)c1ccc(F)cc1F`, the compound was called inactive.
Still for that read-out and setting: to `CCCCCOC(C)=O` belongs “inactive”; to `O=C1CN(N=Cc2ccc([N+](=O)[O-])o2)C(=O)N1`, “inactive”; to `OCC(CO)(CO)CO`, “inactive”.
On the same count and under the same terms, as for `CCCc1ccccc1`, the entry is “inactive”; as for `CC[C@H](C)C(=O)O[C@H]1C[C@H](O)C=C2C=C[C@H](C)[C@H](CC[C@@H](O)C[C@@H](O)CC(=O)O)[C@H]21`, “inactive”.
With `CCCCN1C(=O)[C@@H]([C@H](O)C2CCCCC2)NC(=O)C12CCN(Cc1ccc(Oc3ccc(C(=O)O)cc3)cc1)CC2`, the concentration at half-maximal activity (AC50) was 3.88 µM (active).
As for `O=C(O)c1cccc(C[C@@H]2COc3ccc(OCc4nc5cc(F)ccc5s4)cc3[C@@H]2O)c1`, the outcome was inactive.
As to `CCOC(N)=O`, the compound was called inactive.
Same read-out and setting: to `CCCCCCCC1CCC(=O)O1` (stereo not given) belongs “inactive”; to `Cn1cc[nH]c1=S`, “inactive”; to `CCCCCCCCCC`, “inactive”.
With `OC[C@H]1O[C@@H]2O[C@H]3[C@H](O)[C@@H](O)[C@@H](O[C@H]4[C@H](O)[C@@H](O)[C@@H](O[C@H]5[C@H](O)[C@@H](O)[C@@H](O[C@H]6[C@H](O)[C@@H](O)[C@@H](O[C@H]7[C@H](O)[C@@H](O)[C@@H](O[C@H]1[C@H](O)[C@H]2O)O[C@@H]7CO)O[C@@H]6CO)O[C@@H]5CO)O[C@@H]4CO)O[C@@H]3CO`, the compound was called inactive.
On the same count and under the same terms, to `CCCOc1ccc(S(=O)(=O)N2CCN(CC)CC2)cc1-c1nc2c(CC)n(Cc3ccccn3)nc2c(=O)[nH]1` belongs “inactive”; to `CNC(C)=O`, “inactive”; to `Cc1nc(-c2ccccn2)ncc1C(=O)Nn1cc(C)c2cc(F)ccc21`, “inactive”.
Same read-out and setting: as for `OC[C@H]1O[C@@](CO)(O[C@H]2O[C@H](CO)[C@@H](O)[C@H](O)[C@H]2O)[C@@H](O)[C@@H]1O`, the entry is “inactive”; as for `NC(=O)N1c2ccccc2C=Cc2ccccc21`, “inactive”; as for `CCCC(CCC)C(=O)O`, “inactive”.
On the same count and under the same terms, to `CC(C)C(=O)Nc1ccc([N+](=O)[O-])c(C(F)(F)F)c1` belongs “inactive”.
`CCCCCCCCCCCCCCO`: the call was inactive.
Still for that read-out and setting: as for `COc1cc(C(C)C)c2c(c1)S(=O)(=O)N(COc1cc(=O)n3cccc(OCCN4CCCCC4)c3n1)C2=O`, the entry is “inactive”; as for `Nc1ccn([C@@H]2O[C@H](CO)[C@@H](O)[C@@H]2O)c(=O)n1`, “inactive”.
On to `c1ccc(C(O[C@@H]2CCCN(CCc3ccc4c(c3)OCO4)C2)c2ccccc2)cc1`, for which the AC50 was 50 µM (active).
As to `Cc1ccc(S(=O)(=O)NC(=O)NN2CCCCCC2)cc1`, the compound was called inactive.
Same read-out and setting: to `COc1cc2c(c(OC)c1OC)-c1ccc(OC)c(=O)cc1[C@@H](NC(C)=O)CC2` belongs “inactive”; to `CCOc1ccc2[nH]cc(C(=O)NCc3ccccc3)c(=O)c2n1`, “inactive”.
Same read-out and setting: as for `c1ccc2cc3ccccc3cc2c1`, the entry is “inactive”.
Still for that read-out and setting: as for `CC(=O)c1ccccc1`, the entry is “inactive”; as for `CCn1nc(C)c2c1C(=O)NCC(c1ccc(O)cc1)=N2`, “inactive”.

Values taken from PubChem BioAssay (EPA / NIEHS).
